Source: ChEMBL document CHEMBL4513216, “Probing the Open Global Health Chemical Diversity Library for Multistage-Active Starting Points for Next-Generation Antimalarials” (ACS Infect Dis, 2020)
The campaign covered roughly 68,000 compounds. About 2,700 (4%) showed an effect of 50% or more. The entries come from a sample that favours strong results as a whole.

The compounds below were run on Plasmodium berghei (assay: Screen against P. berghei liver stage (PbLuc), transformed with Luciferase, at 2uM). Conditions: tested at 2 uM.
Type: functional, HepG2

| SMILES | INHIBITION [%] |
| --- | --- |
| COCCCNS(=O)(=O)c1cc(C)sc1C | -11.76 |
| O=C(NCCc1ccccc1)N1C[C@@H]2C[C@H](C(=O)N3CCCC3)[C@H](C1)O2 | -0.89 |
| Cn1cccc1C(=O)N1CC2(CCN(C(=O)c3cccnc3)C2)C1 | 21.77 |
| NCC1[C@H]2CN(Cc3ccccc3)C[C@@H]12 (stereo partly drawn) | 55.7 |
| O=C(CCCn1cncn1)N1CCCC1c1nc(-c2ccccc2)no1 (stereo not drawn) | 48.21 |
| CC(C)(C)C(=O)NCCC(=O)NS(=O)(=O)c1cccc(C#N)c1 | -49 |
| CCC[C@@H]1CN(Cc2c[nH]c(CC3CCCC3)n2)C[C@H]1C(=O)O | 5.93 |
| CN(Cc1ccc(N(C)C)cc1)C(=O)CS(=O)(=O)c1ccc(Cl)cc1 | 9.02 |
| CC(C)c1noc(CCCC(=O)N2CCN(C)CC2c2ccccc2)n1 (stereo not drawn) | 14.63 |
| c1ccc(C2CCN(c3ncnc4c3CCNC4)CC2)cc1 | -3.14 |
| Cc1ncc(C(=O)NCCNc2ccncc2)s1 | -60.22 |
| CC(C)c1cnc(CN(C)C2CCN(CCCc3cnn(C)c3)C2)o1 (stereo not drawn) | 59.23 |
| Fc1ccc(-c2noc(C3COCCO3)n2)cc1F (stereo not drawn) | -29.82 |
| CCCc1nc(NCc2c(C)nn(CCC)c2C)c2cnn(C)c2n1 | 32.53 |
| Cc1cccc(CN2C[C@@H]3COC[C@]3(COCC(=O)N(C)C)C2)n1 | 27.52 |
| CSC1(CNC(=O)c2ccn(-c3ccccc3F)n2)CCOCC1 | -5.41 |
| Cc1cccc(-n2ncc3c(=O)n(CCN4CCCCC4)cnc32)c1C | -34.12 |
| O=C(NCCCc1cccs1)N1CCCCC1CCO (stereo not drawn) | 39.97 |
| COCCc1noc(CN(C)C2CCCN(c3cccnn3)C2)n1 (stereo not drawn) | 1.07 |
| CC1CN(CCC(=O)NCCc2cccnc2)Cc2ccccc2O1 (stereo not drawn) | 52.3 |
| CC(C)(C)C(=O)N1C[C@H](c2ccsc2)[C@H]2CN(C3CCCCC3)CC[C@H]21 | 25.41 |
| c1cc(CNCc2ccnc(N3CCOCC3)c2)c2c(c1)OCCO2 | 1.22 |
| COc1cc(C(=O)N2CC(Oc3ccccc3Cl)C2)ccn1 | 14.88 |

| SMILES | INHIBITION [%] |
| --- | --- |
| COCCN1CC(Nc2nc(C(C)C)nc3c2cnn3C)CC1=O (stereo not drawn) | 57.34 |
| O=C(NCCNc1cnccn1)c1scnc1Cl | -6.71 |
| CCCN1CCCC2(CCN(S(=O)(=O)c3cc(C)nn3CC)C2)C1=O (stereo not drawn) | 57.75 |
| Cn1cc(CN2CCCC(c3nc(O)cc(-c4cccs4)n3)C2)cn1 (stereo not drawn) | 32.24 |
| CN1CC(=O)N(c2cnn(C)c2)CC12CCN(Cc1ccccc1)C2 (stereo not drawn) | 15.96 |
| CN1CC(=O)c2sc(NCCc3ccccc3)nc2C1 | -24.17 |
| CC(C)n1nccc1NC(=O)NCCc1nc2ccc(F)cc2n1C | 2.9 |
| Cc1ccc(C(=O)N(Cc2cccc(F)c2)C2CC2)c(=O)[nH]1 | 63.46 |
| O=C(CC1CC1)N1CCC2(COCc3cnc(N4CCOCC4)nc32)C1 (stereo not drawn) | 51.72 |
| CN(C)C(=O)COC[C@@H]1CC[C@H]2[C@H](CCN2c2ccccn2)O1 | -3.69 |
| N#Cc1cccc(CN2Cc3nccn3CC(COCC3CC3)C2)c1 (stereo not drawn) | -17.39 |
| COc1ccc(-c2nnc(SC(C)C(=O)NCC(C)C)[nH]2)c(OC)c1 (stereo not drawn) | 59.18 |
| Cc1cc(N2CCC(N(C)C(=O)c3sccc3C)CC2)nc(C)n1 | -82.24 |
| NC(=O)c1ccc(OCCCN2C[C@H](C3CC3)[C@@H](N)C2)cc1 | 9.56 |
| c1ccc(Cn2ccnc2CN2CCOC(Cn3cccn3)C2)cc1 (stereo not drawn) | 11.1 |
| CCc1nc(CNc2nc3c(s2)c(C)nn3C)cs1 | 51.4 |
| COc1cccc(S(=O)(=O)NC(=O)CC2CCCC2)c1 | 14.02 |
| Cc1nc(C)n(CC2CCCN2Cc2cn3c(C)cccc3n2)n1 (stereo not drawn) | -17.11 |
| Cc1cc(C)cc(CN2CCC3(CC2)CC(Nc2ncccn2)CO3)c1 (stereo not drawn) | 24.43 |
| COCC(NC(=O)NCc1sccc1C)c1ccco1 (stereo not drawn) | -6.4 |
| COc1ccnc(N2CCN(Cc3ncc(C(C)(C)C)o3)CC2)n1 | 2.67 |
| COc1ccccc1CCN1CCCC(CN(C)Cc2cc(C)n[nH]2)C1 (stereo not drawn) | -24.74 |
| Cc1ncsc1CCN(C)Cc1ccc(CO)o1 | 36.28 |

| SMILES | INHIBITION [%] |
| --- | --- |
| Cc1ccc(NC2CCN(C(=O)Cc3ccc(C)s3)CC2)nn1 | -19.35 |
| CC(C)NC(=O)c1ccc(NC(=O)NC(C)c2ccccn2)cc1 (stereo not drawn) | 2.26 |
| Cc1ccc(C(=O)N2CCN(Cc3ccccc3)CC2)n1C | 52.17 |
| NC(=O)CN1C(=O)CO[C@H]2CN(Cc3ccc(Cl)cc3)C[C@H]21 | 58.4 |
| CC(C)c1nn(C)c(N(C)C)c1CNCc1ccnc(N(C)C)c1 | 1.36 |
| Cc1ccc(CN[C@@H]2CO[C@H](CNS(=O)(=O)c3ccccc3)[C@H]2O)cc1 | -6.18 |
| CO[C@H]1CN(C(=O)c2cc3ccccc3[nH]2)CC[C@H]1N | 13.24 |
| OC1(CN2CCOC(Cn3cccn3)C2)CCCCC1 (stereo not drawn) | -1.88 |
| CC(=O)NCCNC(=O)Nc1ccc(Br)cc1C(C)C | -34.04 |
| CC(C)=CCN1CC2(CCN(Cc3ncc[nH]3)CC2)CC1=O | 20.34 |
| COCCn1cc2c(n1)C(CNS(C)(=O)=O)OCC2 (stereo not drawn) | 35.07 |
| Cn1[nH]c(C2CC2)c(-c2ccc3c(c2)OCO3)c1=N | 58.6 |
| C[C@H]1C[C@H]2CN(Cc3ccccn3)CC[C@@H]2O1 | 66.23 |
| CS(=O)(=O)Cc1cc(Cl)c2c(c1)OCCCO2 | 45.82 |
| Cc1ccc([C@@]2(O)CC[C@@H]3CN(S(=O)(=O)C(C)C)C[C@@H]32)cc1 | 40.31 |
| Cn1cccc1C(=O)NCc1cn2c(n1)CN(Cc1ccccn1)CC2 | 20.43 |
| CC(C)c1nnc2n1CCN(Cc1csc(-c3cnn(C)c3)n1)C2 | 47.25 |
| CNC(=O)Cc1ccc(NC(=O)NCc2ncc(C)s2)cc1 | 38.67 |
| Cc1c(C(C)NC2CSCCSC2)cnn1-c1ccc(F)cc1F (stereo not drawn) | 81.59 |
| COc1ccccc1CC1CCCN(C(=O)c2cn[nH]c2C)C1 (stereo not drawn) | -62.85 |
| CC(C)(O)CSCCNC(=O)c1cc(F)ccc1F | 35.56 |
| CCc1nnc(NC(=O)c2c3c(nn2C2CCS(=O)(=O)C2)CCC3)s1 (stereo not drawn) | 58.53 |
